The results in this text go back to the antibiotic and cytotoxicity screens of Wong et al. (2023).

The structures appear in SMILES notation. Among all 39,000 compounds or so, about 1,500 (3.8%) were called active. The list comes from a sample in which actives are over-represented; it also holds similar structures and randomly drawn compounds.

The test system of the assay is HSkMC (human skeletal muscle cells). The assay is described as follows: cytotoxicity call (relative viability < 0.9). The conditions noted are these: 10 µM.
For the compound `COc1ccc(S(=O)(=O)Nc2ccc3c(c2)C(=O)N([C@H](C)CO)C[C@@H](C)[C@H](CN(C)Cc2ccc(Oc4ccccc4)cc2)O3)cc1`, the cytotoxicity call is “inactive”.

`C[C@@H]1CCCCO[C@H](CN(C)Cc2ccc(C(=O)O)cc2)[C@H](C)CN([C@@H](C)CO)C(=O)c2cc(NS(=O)(=O)c3ccc(F)cc3)ccc2O1`: the cytotoxicity call is “inactive”.

Consider `COc1ccc(CN(C)C[C@H]2Oc3c(NC(=O)Nc4ccc(C(F)(F)F)cc4)cccc3C(=O)N([C@H](C)CO)C[C@H]2C)cc1`, for which the cytotoxicity call is “inactive”.

In the case of `C[C@@H]1CCCCO[C@H](CN(C)Cc2ccc(C(F)(F)F)cc2)[C@H](C)CN([C@@H](C)CO)C(=O)c2cc(NC(=O)Cc3ccccc3)ccc2O1`, the cytotoxicity call was “inactive”.

`COc1ccc2c3c([nH]c2c1)[C@H](CO)N(C[C@]13CCN(CC1)S(=O)(=O)c1cn(cn1)C)C(=O)Nc1ccc(cc1)F`: the cytotoxicity call was “inactive”.

Consider `CCc1c(C)c2cc3c(-c4ccccc4)coc3cc2oc1=O`, for which the cytotoxicity call was “inactive”.

With `COc1ccc(S(=O)(=O)N(C)C[C@@H]2Oc3ccc(NC(=O)Nc4cccc5ccccc45)cc3C(=O)N([C@@H](C)CO)C[C@H]2C)cc1`, the cytotoxicity call was “active”.

Take `O=C(C[C@H]1CC[C@H]2[C@@H](COC[C@H](O)CN2C(=O)c2ccccc2)O1)N1CCOCC1`: the cytotoxicity call was “inactive”.

`Cc1ccc2sc(N(CCCN(C)C)C(=O)c3ccc(S(=O)(=O)N(C)Cc4ccccc4)cc3)nc2c1C`: the cytotoxicity call was “active”.

`C[C@@H]1CCCCO[C@H](CN(C)C(=O)Nc2cccc3ccccc23)[C@H](C)CN([C@H](C)CO)C(=O)c2cc(NS(=O)(=O)c3cn(C)cn3)ccc2O1`: the cytotoxicity call is “active”.

As for `C[C@@H]1CN([C@H](C)CO)C(=O)c2cc(NC(=O)Cc3ccccc3)ccc2O[C@H]1CN(C)Cc1ccc(Oc2ccccc2)cc1`, the cytotoxicity call was “inactive”.

In the case of `Cc1cc2c(cc1C)N[C@@H](CC(N)=O)C(=O)N2`, the cytotoxicity call was “inactive”.

In the case of `C[C@H](CO)N1C[C@H](C)[C@@H](CN(C)S(=O)(=O)c2ccc(Oc3ccccc3)nc2)OCc2cn(nn2)CCCC1=O`, the cytotoxicity call was “inactive”.

For the compound `C[C@@H]1CCCCO[C@@H](CN(C)S(=O)(=O)c2ccc(F)cc2)[C@@H](C)CN([C@@H](C)CO)C(=O)c2cc(NC(=O)Nc3ccc(F)cc3)ccc2O1`, the cytotoxicity call is “inactive”.

Consider `C#CCN(O[C@@H](/C=C/[C@@H](O)Cc1ccccc1)C1CC1)[C@@H](Cc1ccc(-n2cc(CCC(=O)NO)nn2)cc1)C(=O)OC`, for which the cytotoxicity call was “inactive”.

Take `CC(C)NC(=O)Nc1ccc2c(c1)CC(=O)N([C@@H](C)CO)C[C@@H](C)[C@@H](CN(C)Cc1ccc3c(c1)OCO3)O2`: the cytotoxicity call was “inactive”.

In the case of `C[C@@H]1CN([C@@H](C)CO)C(=O)c2cc(-c3cccc(C#N)c3)cnc2O[C@@H]1CN(C)C(=O)C1CCOCC1`, the cytotoxicity call is “inactive”.

With `C[C@@H]1CN([C@H](C)CO)C(=O)CCCn2nncc2CO[C@@H]1CN(C)Cc1ccc(C(=O)Nc2ccccc2N)cc1`, the cytotoxicity call is “inactive”.

`C[C@@H]1CN([C@H](C)CO)C(=O)c2cccc(NC(=O)Nc3ccc(C(F)(F)F)cc3)c2O[C@@H]1CN(C)Cc1ccc(Oc2ccccc2)cc1`: the cytotoxicity call was “active”.

On to `O=C(CCCN1CCC(O)(c2ccc(Cl)cc2)CC1)c1ccc(F)cc1`, for which the cytotoxicity call was “inactive”.

Consider `C[C@H]1CN([C@@H](C)CO)C(=O)c2cccc(NC(=O)Nc3cccc4ccccc34)c2O[C@H]1CN(C)C(=O)NC1CCCCC1`, for which the cytotoxicity call was “inactive”.

`C[C@H]1CN([C@@H](C)CO)C(=O)Cc2cc(NS(=O)(=O)c3ccc(F)cc3)ccc2O[C@@H]1CN(C)Cc1ccc(Cl)c(Cl)c1`: the cytotoxicity call was “inactive”.

Take `Cc1noc(C)c1S(=O)(=O)Nc1ccc2c(c1)C(=O)N([C@@H](C)CO)C[C@H](C)[C@H](CN(C)C(=O)Nc1ccccc1)O2`: the cytotoxicity call is “inactive”.

Turning to `Cc1noc(C)c1NC(=O)N(C)C[C@H]1Oc2c(NC(=O)Nc3ccc(C(F)(F)F)cc3)cccc2C(=O)N([C@H](C)CO)C[C@@H]1C`, the cytotoxicity call is “inactive”.

On to `COc1ccc(CN(C)C[C@@H]2Oc3c(NC(=O)Nc4ccc(C(F)(F)F)cc4)cccc3C(=O)N([C@H](C)CO)C[C@H]2C)cc1`, for which the cytotoxicity call was “active”.

Consider `C/C=C1\[C@@H](O[C@H]2O[C@@H](CO)[C@@H](O)[C@@H](O)[C@@H]2O)OC=C(C(=O)OC)[C@H]1CC(=O)OC[C@H]1[C@H](C)[C@H](OC(=O)C[C@@H]2C(C(=O)OC)=CO[C@H](O[C@H]3O[C@@H](CO)[C@@H](O)[C@@H](O)[C@@H]3O)/C2=C\C)C[C@@H]1[C@H](CO)COC(=O)C[C@@H]1C(C(=O)OC)=CO[C@@H](O[C@H]2O[C@@H](CO)[C@@H](O)[C@@H](O)[C@@H]2O)/C1=C\C`, for which the cytotoxicity call is “inactive”.

As to `C[C@@H]1CCCCO[C@H](CN(C)C(=O)NC2CCCCC2)[C@H](C)CN([C@H](C)CO)C(=O)c2cc(NC(=O)c3ccncc3)ccc2O1`, the cytotoxicity call is “inactive”.

Consider `C[C@H]1CN([C@@H](C)CO)C(=O)c2cc(NC(=O)Nc3ccccc3)ccc2O[C@H]1CN(C)Cc1ccc(-c2ccccc2)cc1`, for which the cytotoxicity call was “inactive”.

Regarding `O=C1Nc2ccc(I)cc2C1=Cc1cc(Br)c(O)c(Br)c1`, the cytotoxicity call was “active”.

In the case of `C[C@H]1CN([C@@H](C)CO)C(=O)c2cccc(NC(=O)Nc3ccc(C(F)(F)F)cc3)c2O[C@@H]1CN(C)CC1CCCCC1`, the cytotoxicity call is “active”.

On to `C[C@H]1CN([C@@H](C)CO)C(=O)c2cc(NC(=O)Cc3cn(C)c4ccccc34)ccc2O[C@H]1CN(C)Cc1ccc(Cl)c(Cl)c1`, for which the cytotoxicity call is “inactive”.

`C[C@@H]1CCCCO[C@@H](CN(C)C(=O)C2CCCCC2)[C@H](C)CN([C@H](C)CO)C(=O)c2cc(NC(=O)Nc3ccc4c(c3)OCO4)ccc2O1`: the cytotoxicity call is “inactive”.

Regarding `O=C(C[C@@H]1CC[C@@H]2[C@H](COC[C@@H](O)CN2S(=O)(=O)c2ccc(Cl)cc2)O1)NCC1CCCCC1`, the cytotoxicity call is “inactive”.

For the compound `C[C@H](CO)N1C[C@H](C)[C@@H](CN(C)Cc2ccc(Oc3ccccc3)cc2)Oc2c(NC(=O)C3CCCCC3)cccc2C1=O`, the cytotoxicity call is “active”.

Turning to `C[C@H](CO)N1C[C@H](C)[C@H](CN(C)C(=O)c2cnccn2)Oc2ncc(-c3cccc(C#N)c3)cc2C1=O`, the cytotoxicity call is “inactive”.

For the compound `C[C@H]1CN([C@@H](C)CO)C(=O)Cc2cc(NC(=O)Nc3cccc4ccccc34)ccc2O[C@H]1CN(C)Cc1ccc(C(F)(F)F)cc1`, the cytotoxicity call was “active”.

With `Cn1cncc1CN1CCO[C@]2(COCCN(S(C)(=O)=O)C2)C1`, the cytotoxicity call was “inactive”.

Turning to `C[C@@H]1CN([C@H](C)CO)C(=O)c2cc(NC(=O)Nc3ccccc3)ccc2O[C@@H](C)CCCCO[C@H]1CN(C)Cc1ccc(C(F)(F)F)cc1`, the cytotoxicity call is “active”.

Consider `C[C@@H]1CN([C@H](C)CO)C(=O)Cc2cc(NC(=O)CCC(F)(F)F)ccc2O[C@H]1CN(C)Cc1ccc(Oc2ccccc2)cc1`, for which the cytotoxicity call is “inactive”.

For `Cc1noc(C)c1S(=O)(=O)N(C)C[C@@H]1OCCCC[C@H](C)Oc2ccc(NC(=O)Nc3ccccc3)cc2C(=O)N([C@H](C)CO)C[C@H]1C`, the cytotoxicity call was “active”.

On to `CC(C)NC(=O)Nc1ccc2c(c1)C(=O)N([C@H](C)CO)C[C@H](C)[C@@H](CN(C)S(=O)(=O)c1ccc(F)cc1)O2`, for which the cytotoxicity call was “inactive”.

Turning to `C[C@H](CO)N1C[C@H](C)[C@H](CN(C)C(=O)Nc2ccccc2)OCCCC[C@H](C)Oc2ccc(NS(=O)(=O)c3ccc(Cl)cc3)cc2C1=O`, the cytotoxicity call is “inactive”.

Consider `COc1ccc(C#Cc2ccc3c(c2)[C@]2(C(=O)N3)[C@H](C(=O)Nc3nc4ccccc4s3)[C@H]3C(=O)O[C@H](c4ccccc4)[C@H](c4ccccc4)N3[C@@H]2c2ccc(O)cc2)cc1`, for which the cytotoxicity call was “inactive”.

Take `C[C@@H]1CN([C@@H](C)CO)C(=O)c2cccc(NC(=O)NC3CCCCC3)c2O[C@H]1CN(C)Cc1ccc(Cl)c(Cl)c1`: the cytotoxicity call is “inactive”.

In the case of `C[C@H]1CCCCO[C@H](CN(C)CC2CC2)[C@@H](C)CN([C@@H](C)CO)C(=O)c2cc(NC(=O)C3CCCCC3)ccc2O1`, the cytotoxicity call is “inactive”.

For `C[C@H](CO)N1C[C@H](C)[C@@H](CN(C)C(=O)Nc2cccc3ccccc23)Oc2ccc(NC(=O)Nc3ccccc3)cc2C1=O`, the cytotoxicity call was “inactive”.

As to `C[C@@H]1CN([C@@H](C)CO)C(=O)c2cc(NC(=O)CCC(F)(F)F)ccc2O[C@@H](C)CCCCO[C@@H]1CN(C)S(=O)(=O)c1ccc(F)cc1`, the cytotoxicity call was “inactive”.

In the case of `C[C@@H]1CCCCO[C@@H](CN(C)C(=O)Nc2cccc3ccccc23)[C@@H](C)CN([C@@H](C)CO)C(=O)c2cc(NC(=O)C3CCCCC3)ccc2O1`, the cytotoxicity call was “active”.

Consider `CSc1ccc2c(c1)N(CCC1CCCCN1C)c1ccccc1S2.Cl` (stereo unspecified), for which the cytotoxicity call was “inactive”.

Regarding `COc1ccc(S(=O)(=O)N(C)C[C@H]2Oc3ccc(NC(=O)Cc4ccccc4)cc3C(=O)N([C@H](C)CO)C[C@@H]2C)cc1`, the cytotoxicity call was “active”.

`C[C@@H]1CN([C@@H](C)CO)C(=O)c2cccc(NC(=O)Nc3cccc4ccccc34)c2O[C@H]1CN(C)C(=O)NC1CCCCC1`: the cytotoxicity call is “inactive”.

With `CN(C)C1CCN(C(=O)c2cnc(-c3noc4cc(-c5ccccc5C(F)(F)F)ccc34)s2)CC1`, the cytotoxicity call was “inactive”.

Regarding `CC(=O)N[C@H](Cc1ccc2ccccc2c1)C(=O)N[C@H](Cc1ccc(Cl)cc1)C(=O)N[C@H](Cc1cccnc1)C(=O)N[C@@H](CO)C(=O)N(C)[C@@H](Cc1ccc(O)cc1)C(=O)N[C@H](CC(N)=O)C(=O)N[C@@H](CC(C)C)C(=O)N[C@@H](CCCCNC(C)C)C(=O)N1CCC[C@H]1C(=O)N[C@H](C)C(N)=O`, the cytotoxicity call was “inactive”.

Turning to `C[C@@H]1CN([C@@H](C)CO)C(=O)c2cc(NC(=O)NC3CCCCC3)ccc2O[C@@H](C)CCCCO[C@H]1CN(C)Cc1ccc(C(F)(F)F)cc1`, the cytotoxicity call is “inactive”.

Turning to `C[C@@H]1CN([C@H](C)CO)C(=O)c2cc(NC(=O)c3ccccc3)ccc2O[C@@H](C)CCCCO[C@@H]1CN(C)Cc1ccc(Cl)c(Cl)c1`, the cytotoxicity call was “inactive”.

In the case of `COCC(=O)N1C[C@H](C)[C@H](OC)CN(C)C(=O)c2cc(NC(=O)c3cc(C)on3)ccc2OC[C@H]1C`, the cytotoxicity call was “inactive”.

`Cn1c2c(c(=S)[nH]c1=O)CCC2`: the cytotoxicity call was “inactive”.

Consider `Clc1ccc(/C=N/Cc2ccc(-c3cccs3)s2)cc1`, for which the cytotoxicity call is “inactive”.

As to `C[C@@H]1CN([C@@H](C)CO)C(=O)c2cc(NC(=O)Nc3ccccc3)ccc2O[C@@H](C)CCCCO[C@H]1CN(C)S(=O)(=O)c1cccs1`, the cytotoxicity call is “inactive”.

As to `C[C@@H]1CCCCO[C@@H](CN(C)Cc2ccc3c(c2)OCO3)[C@@H](C)CN([C@@H](C)CO)C(=O)c2cc(NC(=O)Cc3ccccc3)ccc2O1`, the cytotoxicity call is “inactive”.

For `C[C@@H]1CCCCO[C@@H](CN(C)Cc2ccc(C(F)(F)F)cc2)[C@@H](C)CN([C@H](C)CO)C(=O)c2cc(NC(=O)Nc3ccccc3)ccc2O1`, the cytotoxicity call is “inactive”.
